The campaign covered roughly 16,000 compounds. About 5,100 (32%) were called active. About 25% were inconclusive and are not listed. Some of the results follow. Values without a mark were called inactive. The call rests on the fitted dose curve; in most records, active means well fitted curve in the direction sought with a large enough effect; inconclusive means small, poorly fitted or top-dose-only effect, or effect the other way; inactive means no such curve, though single readings can be large or run the other way.
biological target: Cytochrome P450 3A4 (Homo sapiens) (UniProt P08684); test: Cytochrome panel assay with activity outcomes; settings: recombinant CYP, pro-luciferin dealkylation, luminescence, p450-cyp3a4; series mostly up to 57.1 µM
Sequence (P08684 whole entry, looked up): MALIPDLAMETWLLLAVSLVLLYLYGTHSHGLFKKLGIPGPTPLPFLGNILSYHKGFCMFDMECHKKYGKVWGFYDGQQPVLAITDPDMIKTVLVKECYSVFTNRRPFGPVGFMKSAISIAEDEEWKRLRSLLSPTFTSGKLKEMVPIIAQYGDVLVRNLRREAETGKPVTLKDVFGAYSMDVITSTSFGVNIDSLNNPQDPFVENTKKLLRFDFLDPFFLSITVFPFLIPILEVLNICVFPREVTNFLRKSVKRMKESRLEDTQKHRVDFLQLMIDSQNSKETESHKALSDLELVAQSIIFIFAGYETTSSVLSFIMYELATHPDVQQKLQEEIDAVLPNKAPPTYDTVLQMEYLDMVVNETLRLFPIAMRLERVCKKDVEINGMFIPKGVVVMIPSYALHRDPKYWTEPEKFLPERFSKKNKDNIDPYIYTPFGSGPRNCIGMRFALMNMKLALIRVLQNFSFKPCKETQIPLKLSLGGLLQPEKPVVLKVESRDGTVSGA
On the % scale 0 is the no-effect control and ±100 the full control effect.

| SMILES | AC50 | activity, negative = inhibition |
| --- | --- | --- |
| O=C(Oc1ccccc1)N1CCC2(CCCN(c3ccc(-c4ccccc4)cc3)C2)CC1 | 31.6 µM (active) | – |
| CC(C/C=N/NC(=O)COc1cc(Cl)ccc1Cl)c1ccccc1 (stereo not drawn) | 14.1 µM (active) | – |
| CCS(=O)(=O)N1CCC(C(=O)NCCCN2CCCC2)CC1 | inactive | – |
| NC/C=C\C(=O)O | inactive | – |
| Cc1c(CCO)c(=O)n(-c2ccccc2)n1S(=O)(=O)c1c(Cl)cc(Cl)cc1Cl | 4.47 µM (active) | – |
| Cc1ccc(NC(=O)c2cc([N+](=O)[O-])ccc2NCc2cccnc2)cc1Cl | 3.98 µM (active) | – |
| Cc1cccc(C)c1NC(=O)CSc1nc(C)c(CC(=O)c2ccc(Br)cc2)c(C)c1C#N | 5.01 µM (active) | – |
| COc1ccc(CC(=O)NCc2ccccn2)cc1OC | – | -4.2% [at 2.29 µM] |
| NC(CSS(=O)(=O)O)=N[C@@H]1C[C@H]2CC[C@@H]1C2 | – | -19.6% [at 11.4 µM] |
| c1ccc(C(c2ccccc2)N2CCC3(CCNCC3)CC2)cc1 | inactive | – |
| COc1ccc2[nH]cc(CCNc3nc(-c4ccc(C(=O)N(C)C)cc4)nc4ccccc34)c2c1 | 2.51 µM (active) | – |
| CC(=O)OC[C@@H]1O[C@@H](O/N=C2/C[C@@H](O)[C@@H](O)[C@@H]3[C@@H]4C(=O)N(Cc5ccc6c(c5)OCO6)C(=O)[C@H]4CC[C@H]23)[C@H](OC(C)=O)[C@H](OC(C)=O)[C@@H]1OC(C)=O | 5.01 µM (active) | – |
| COc1ccc2[nH]cc(CCNc3ncncc3-c3ccccc3Cl)c2c1 | 0.398 µM (active) | – |
| COc1ccc(OC)c(C2C3=C(COC3=O)Nc3cc4c(cc32)OCO4)c1 (stereo not drawn) | 7.08 µM (active) | – |
| Cc1ccc([N+](=O)[O-])cc1NC(=S)NC(=O)C(C)(C)C | inactive | – |
| COC(=O)C1=C(CSc2nncn2C)NC(=O)NC1c1ccc(F)cc1 (stereo not drawn) | inactive | – |
| COC(=O)c1cn(NC(=O)c2ccc(F)cc2)c(=O)c2ccccc12 | – | -2.1% [at 2.29 µM] |
| C[C@@H]1CCC[C@H](C)N1NC(=O)c1ccc(Cl)c(S(N)(=O)=O)c1 | – | -15.3% [at 25.6 µM] |
| CCOc1cc(NC(=S)Nc2cccc(C)c2)c(OCC)cc1NC(=O)CC(C)C | 11.2 µM (active) | – |
| Cc1nn(CCc2n[nH]c(=S)n2-c2ccc(F)c(Cl)c2)c(C)c1[N+](=O)[O-] | 3.16 µM (active) | – |
| CN1[C@H](CC(=O)c2ccccc2)CCC[C@H]1C[C@H](O)c1ccccc1 | inactive | – |
| O=S(=O)(O)c1ccc(N=Nc2ccccc2)cc1 | – | 0.763% [at 11.4 µM] |
| CCCn1nnc(NC(=O)c2ccc(-c3cccc(Cl)c3)o2)n1 | 28.2 µM (active) | – |
| O=C(c1cc(C(F)(F)F)cc(C(F)(F)F)c1)N1CCC[C@@]2(CCN(c3ccncc3)C2)C1 | 6.31 µM (active) | – |

| SMILES | AC50 | activity, negative = inhibition |
| --- | --- | --- |
| COc1ccccc1N1CCN(C(=O)C(NS(=O)(=O)c2cccs2)c2ccccc2)CC1 (stereo not drawn) | 2 µM (active) | – |
| COc1ccc(-c2csc(N3C(=N)SCC3=O)n2)cc1 | inactive | – |
| C=CCn1c(=O)c(C(=O)NCCN(CC)CC)c(O)c2ccccc21 | inactive | – |
| CN(C)CCNC(=O)c1cc(Br)ccc1Cl | inactive | – |
| Cn1cccc1C(=O)N1CCC[C@@]2(CCN(Cc3ccc(C#N)cc3)C2)C1 | 12.6 µM (active) | – |
| O=c1cc(-c2ccccc2)[nH]n1-c1ccc([N+](=O)[O-])cc1 | 14.1 µM (active) | – |
| O=C(O)CNCCc1ccccc1 | – | -11.1% [at 11.4 µM] |
| CCCSc1nc(C)cc(C)c1C(N)=O | inactive | – |
| COc1ccc2[nH]cc(CCNc3nc(-c4ccc(N(C)C)cc4)nc4ccccc34)c2c1 | 2.51 µM (active) | – |
| CC(C)(Oc1ccc([C@@H]2CC2(Cl)Cl)cc1)C(=O)O | inactive | – |
| CN(C)CCN(Cc1cccs1)c1ccccn1 | inactive | – |
| Cc1cccc(CNc2ncncc2-c2cccc(C#N)c2)c1 | 0.2 µM (active) | – |
| CC1(C)CCC(NC(=O)[C@H](N)CCC(=O)O)CC1 | inactive | – |
| CC(C)CO/N=C1/C[C@@H](O)[C@@H](O)[C@@H]2[C@@H]3C(=O)N(Cc4ccc5c(c4)OCO5)C(=O)[C@H]3CC[C@H]12 | 1 µM (active) | – |
| CN(Cc1ccccc1)c1nc(-c2ccc([N+](=O)[O-])cc2)nc2ccccc12 | 1.12 µM (active) | – |
| c1ccc2c(-c3c[nH]c4ccccc34)c3ccccc3nc2c1 | 8.91 µM (active) | – |
| N=C(N)c1ccc(N=Nc2c(O)ccc3c2[nH]c2ccccc23)cc1 | – | -6.87% [at 11.4 µM] |
| Cc1ccc(S(=O)(=O)n2c3ccccc3c3nnc(C(=O)c4ccccc4)nc32)cc1 | 3.98 µM (active) | – |
| CS(=O)(=O)Nc1ccc(Nc2c3ccccc3nc3ccccc23)cc1 | – | -25.8% [at 11.4 µM] |
| CCOC(=S)SCC(=O)O | – | -14.7% [at 11.4 µM] |
| COCCSc1nnc(NC(=O)C(C)(C)C)s1 | inactive | – |
| COC(=O)N/N=C\C=C\c1ccc2c(c1)OCO2 | inactive | – |
| Cc1cc(NC(=O)c2c([N+](=O)[O-])c(C)nn2C)no1 | inactive | – |
| C[C@H](N[C@@H](C)COc1ccccc1)[C@H](O)c1ccc(O)cc1 | inactive | – |
